Our source for the PBM binding z-score values is the supplement of paper PMC6555819.

The subject of one assay is PXR:RXRa (NR concentration 270 nM, RXRa partner concentration 90 nM). The assay can be described thus: PBM binding z-score (relative to random genomic background probes); higher = stronger binding; sequences stand for … in GC…GCGATTGACAGCGTAGAATGAAGG
The gist of the method:
(§1)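 Each nuclear receptor dimer, without ligand, was incubated for 1 h on custom Agilent 4×180K protein-binding microarrays. Binding was detected with antibodies against each partner (one per run), and scanned fluorescence was regression-normalized. The binding z-scores are referenced to random human genomic background probes.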
Regarding CCTGCTAGGTCATGGTTAGCTAATCTACAGTATG, the PBM binding z-score turned out to be 1.38.
The same measure, in the same setting: under AATACAGGGTCACTAGGCCAGTGTAGGTACGAAT stands 3.37; under AGAACGAGGTCAATGAGTTGATAGCACGGGTGGC, 5.72; under TCTAGCAGGCCAGAGGGTCACTCTAGAGGTACGG, 1.24.
On the same count and under the same terms, the same measure for CCTATTAGTTGACTATAAGGGCAACCGAAGCTCG: 0.229; for ATCTCTAGGTAAAGATAGTTCAGTGCATGCAAAT: 1.1; for CCTCGGCGGACAACAGGAGGTCAGAGCTGCCAGA: 1.32.
AGAATGAGGGTAAGATCAGGGAAACAGAATACAT showed a PBM binding z-score of 0.216.
As for TCTATTTGTTGAAGGGCAACCGACGAGTCCGTTT, the PBM binding z-score was 1.
On the same count and under the same terms, under CGTCCAAGGTCAATACTAGGTCAGTGAAAGCATT stands 4.37.
The same measure, in the same setting: under GCTACTGGGGCATCAGCAGGTTACCATAACTTAA stands 0.0663; under CCTCCAAGGTCAGCAGGTCAGTGAAAGCGACGTG, 3.13.
In turn, CCGACTGGGGCAGAAAGGTTACCATTCCATCCGG came in with a PBM binding z-score of 0.744.
The same measure, in the same setting: under CCTACTTGGTCAAGGTCACACACGCTATAGGTAC stands 4.31; under CCTGCTAGGTGAATGGTCAGCTAAAGCAGCTCGC, -0.698.
TCTTGTAGATCAAAAGTTAAGAAAGCCGAAGCCT: the PBM binding z-score came out at 0.243.
Sequence CCTTACGGGTCACGCCAGGTTATAGCATCGGAGT came in with a PBM binding z-score of 5.46.
Turning to GCGACTGGGGCAAAGCAGGTTAACATAAGGTTGG, the PBM binding z-score was found to be 0.721.
As to GCGACTGCGGCAAAGCAGGTTACCATAAGGTTGG, the PBM binding z-score is -0.186.
As for TAGCCTAGGTCAGATCGGGCCAATATACGCTATA, the PBM binding z-score came to 2.21.
As for AGAACGAGGGCACGTTGAGTTGATAGCAGAGTAG, the PBM binding z-score is 1.33.
ACAAGCAGGCCAAGTTTGGGTCACTCAAACAAAG: the PBM binding z-score is 0.706.
As to ATCTCTAGGTAACAAGTTCAGTGAAAGAGAGGAC, the PBM binding z-score is 1.71.
Consider ACTTACGGGTCATCGAGGTTATAGCACGCGTATA, for which the PBM binding z-score amounted to 5.14.
Still for that read-out and setting: under CCGACTGGGGCAGAAAGGCTACCATACCATCCGG stands -0.836.
As for ACTTGCAGGCCAAGTTTGGGTCACTCAAACAAAG, the PBM binding z-score amounted to 0.858.
AGAACGAGGGCAATGAGTTGTTAGCACGGGTGGC came in with a PBM binding z-score of 0.859.
Regarding CCTTACGGGTCAAGGTTATAGGACGGGTGGTACG, the PBM binding z-score is 3.39.
Still for that read-out and setting: under CCTTACAGGTCACTCCAGGTTATAGCATCGGAGT stands 4.74; under TCTACTAGGTCAGTTGGTCAGCTAACGAGCTGCC, 0.537.
TAGCCTAGGTGAGATCGGGCCAGTATACGCTATA returned a PBM binding z-score of -0.281.
The same measure, in the same setting: the same measure for TGTCAAAGTTCAAAGGTAACGGAAGTATCCACAC: 5.74; for TCATAAAGGTAAAGGTGAAAGTCGAACGATATGA: 1.3.
The sequence ACCGAAAGGTCGAGGTGAGTATAGAGAAAGGGAA had a PBM binding z-score of 2.31.
Take GATACAGGCTCAAGGCCAGAGTACGCGTATTGAT: the PBM binding z-score was -0.534.
The sequence TCTTGTAGATCAAGCAGGTTAAGACAGCCTGAGT displayed a PBM binding z-score of 0.414.
With TCGAGTAGGTTACCAATGGAGCATTCAGCTTTCT, the PBM binding z-score is -0.0122.
Consider TTACCAAGGTGCGCTGAGGTCGTTGATCCAACTC, for which the PBM binding z-score was found to be 2.58.
Turning to TAGCCGAGGTCAGATCGGGCCAGTATACGCTATA, the PBM binding z-score amounted to 4.38.

The next assay deals with PXR homodimer (NR concentration 270 nM). Described as above. In a few lines:
as §1
On to CCTGCTAGGTCATGGTTAGCTAATCTACAGTATG, for which the PBM binding z-score is -0.137.
Take AATACAGGGTCACTAGGCCAGTGTAGGTACGAAT: the PBM binding z-score was determined as 0.255.
On the same count and under the same terms, the same measure for AGAACGAGGTCAATGAGTTGATAGCACGGGTGGC: 8.63.
On the same count and under the same terms, the same measure for TCTAGCAGGCCAGAGGGTCACTCTAGAGGTACGG: -0.322; for CCTATTAGTTGACTATAAGGGCAACCGAAGCTCG: 0.676; for ATCTCTAGGTAAAGATAGTTCAGTGCATGCAAAT: 1.29.
Take CCTCGGCGGACAACAGGAGGTCAGAGCTGCCAGA: the PBM binding z-score turned out to be 0.232.
On the same count and under the same terms, under AGAATGAGGGTAAGATCAGGGAAACAGAATACAT stands 0.539; under TCTATTTGTTGAAGGGCAACCGACGAGTCCGTTT, 1.16; under CGTCCAAGGTCAATACTAGGTCAGTGAAAGCATT, 1.76.
With GCTACTGGGGCATCAGCAGGTTACCATAACTTAA, the PBM binding z-score was -0.537.
As for CCTCCAAGGTCAGCAGGTCAGTGAAAGCGACGTG, the PBM binding z-score was 0.806.
As for CCGACTGGGGCAGAAAGGTTACCATTCCATCCGG, the PBM binding z-score is -0.202.
The same measure, in the same setting: under CCTACTTGGTCAAGGTCACACACGCTATAGGTAC stands 1.72; under CCTGCTAGGTGAATGGTCAGCTAAAGCAGCTCGC, -0.722; under TCTTGTAGATCAAAAGTTAAGAAAGCCGAAGCCT, -0.268.
The same measure, in the same setting: the same measure for CCTTACGGGTCACGCCAGGTTATAGCATCGGAGT: 0.316.
The sequence GCGACTGGGGCAAAGCAGGTTAACATAAGGTTGG came in with a PBM binding z-score of -0.496.
The sequence GCGACTGCGGCAAAGCAGGTTACCATAAGGTTGG gave a PBM binding z-score of -0.666.
Same read-out and setting: the same measure for TAGCCTAGGTCAGATCGGGCCAATATACGCTATA: -0.489; for AGAACGAGGGCACGTTGAGTTGATAGCAGAGTAG: 0.471.
With ACAAGCAGGCCAAGTTTGGGTCACTCAAACAAAG, the PBM binding z-score is -0.465.
ATCTCTAGGTAACAAGTTCAGTGAAAGAGAGGAC: the PBM binding z-score was 2.41.
On the same count and under the same terms, under ACTTACGGGTCATCGAGGTTATAGCACGCGTATA stands 4.1.
Take CCGACTGGGGCAGAAAGGCTACCATACCATCCGG: the PBM binding z-score is -0.377.
Consider ACTTGCAGGCCAAGTTTGGGTCACTCAAACAAAG, for which the PBM binding z-score was -0.0999.
Same read-out and setting: under AGAACGAGGGCAATGAGTTGTTAGCACGGGTGGC stands 1.26; under CCTTACGGGTCAAGGTTATAGGACGGGTGGTACG, 0.631; under CCTTACAGGTCACTCCAGGTTATAGCATCGGAGT, 0.873.
The same measure, in the same setting: under TCTACTAGGTCAGTTGGTCAGCTAACGAGCTGCC stands -0.418; under TAGCCTAGGTGAGATCGGGCCAGTATACGCTATA, -0.98; under TGTCAAAGTTCAAAGGTAACGGAAGTATCCACAC, 3.74.
TCATAAAGGTAAAGGTGAAAGTCGAACGATATGA yielded a PBM binding z-score of -0.127.
On to ACCGAAAGGTCGAGGTGAGTATAGAGAAAGGGAA, for which the PBM binding z-score came out at 0.286.
Same read-out and setting: the same measure for GATACAGGCTCAAGGCCAGAGTACGCGTATTGAT: 0.0448.
Turning to TCTTGTAGATCAAGCAGGTTAAGACAGCCTGAGT, the PBM binding z-score was 0.135.
Same read-out and setting: under TCGAGTAGGTTACCAATGGAGCATTCAGCTTTCT stands -0.741.
The same measure, in the same setting: under TTACCAAGGTGCGCTGAGGTCGTTGATCCAACTC stands 1.74.
On to TAGCCGAGGTCAGATCGGGCCAGTATACGCTATA, for which the PBM binding z-score is -0.437.
